In PubChem BioAssay AID1117291 (Broad Institute, 2014):
Measured potencies and affinities stand elsewhere. Records with an inconclusive call do not appear. Activity calls are given as the source filed them.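 How the source made its calls: active means compound whose fitted half-maximal potency lies at or below double its highest tested dose in every test; inconclusive means tests disagree, or a flat partial loss, or a poor fit; inactive means every test inactive.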

Assay: hepatoma cell viability loss – CellTiter-Glo luminescence, dry powder, set 20, cytotoxicity control, dose response (AID 1117291)
Conditions: HepG2 viability, CellTiter-Glo ATP luminescence, 72 h; series mostly up to 26 µM

Row | Structure (SMILES) | outcome
1 | NC(=NCCc1c[nH]c2ccccc12)NS(=O)(=O)c1cc(F)ccc1F | inactive
2 | CC(=O)N1CCN(C(=O)C2(NC(=O)Nc3cccc(F)c3)CCCCC2)CC1 | inactive
3 | COc1ccc(C(=O)O)cc1S(=O)(=O)Nc1cc(C(F)(F)F)ccc1N1CCCCC1 | inactive
4 | CC(=O)N1CCN(C(=O)C2CCCN2C(=O)Nc2ccc(C)cc2)CC1 (configuration not stated) | inactive
5 | Cc1ccccc1S(=O)(=O)Nc1cc(C(F)(F)F)ccc1N1CCCCC1 | inactive
6 | O=[N+]([O-])c1cccc(S(=O)(=O)Nc2cc(C(F)(F)F)ccc2N2CCCCC2)c1 | inactive
7 | O=S(=O)(Nc1cc(C(F)(F)F)ccc1N1CCCCC1)c1ccc(-c2ccccc2)cc1 | inactive
8 | Cc1ccc(NC(=O)NC2(C(=O)N3CCN(c4ccccc4)CC3)CCCCC2)cc1 | inactive
9 | CC(=O)N1CCN(C(=O)C2(NC(=O)NC(C)(C)C)CCCCC2)CC1 | inactive
10 | CC(=O)N1CCN(C(=O)C2(NC(=O)Nc3ccccc3F)CCCCC2)CC1 | inactive
11 | CC(=O)N1CCN(C(=O)C2(NC(=O)Nc3ccc(C(C)C)cc3)CCCC2)CC1 | inactive
12 | O=S(=O)(Nc1cc(C(F)(F)F)ccc1N1CCCCC1)c1ccc(F)cc1 | inactive
13 | N#Cc1ccc(S(=O)(=O)Nc2cc(C(F)(F)F)ccc2N2CCCCC2)cc1 | inactive
14 | O=S(=O)(Nc1cc(C(F)(F)F)ccc1N1CCCCC1)c1ccc(Cl)cc1 | inactive
15 | CC(=O)N1CCN(C(=O)C2(NC(=O)Nc3ccc(C(C)C)cc3)CCCCC2)CC1 | inactive
16 | O=S(=O)(Nc1cc(C(F)(F)F)ccc1N1CCCCC1)c1ccccc1 | inactive
17 | O=S(=O)(Nc1cc(C(F)(F)F)ccc1N1CCCCC1)c1ccc(C(F)(F)F)cc1 | inactive
18 | COc1ccc(C(=O)Nc2cc(C(F)(F)F)ccc2N2CCCC2)cc1S(=O)(=O)O | inactive
19 | COc1cccc(NC(=O)NC2(C(=O)N3CCN(C(C)=O)CC3)CCCCC2)c1 | inactive
20 | COc1ccc(C2=NN(c3ccc(C(=O)O)cc3)C(c3ccc(OC)c(OC)c3)C2)cc1 (configuration not stated) | inactive
21 | CC(=O)N1CCN(C(=O)C2(NC(=O)Nc3ccccc3)CCCC2)CC1 | inactive
22 | COc1ccc(C(=O)O)cc1S(=O)(=O)Nc1cc(C(F)(F)F)ccc1N(C)C | inactive
